40 compounds from the supplement of paper PMC9023506 can be followed below.

SMILES strings stand for the structures. Where a name gives a salt, the structure may show the parent alone.

This experiment relates to Danio rerio larvae (5 dpf). Briefly: optomotor response to green moving lines, difference vs DMSO (percentage points (treated minus DMSO)); higher = more of the behaviour than the DMSO vehicle control. The settings on record: 10 µM; exposure time: 3 h pre-incubation + 3 h imaging. The protocol: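 5-dpf wild-type zebrafish larvae were imaged in 96-well plates. They were treated with 190 Tocris FDA-approved drugs at 10 µM (1 µl/ml DMSO) for 3 h before and 3 h during imaging at 28.5 °C, 48 larvae per drug. Automated image analysis gave % time moving and optomotor responses. Values are drug group mean minus DMSO vehicle mean (n=844), in percentage points, for 10 behaviours.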
As for `Clc1ccccc1C(c1ccccc1)(c1ccccc1)n1ccnc1` [Clotrimazole], the “optomotor response to green moving lines” value is -19.6.

Turning to `CN1CCC[C@@H]1CCO[C@](C)(c1ccccc1)c1ccc(Cl)cc1` [Clemastine fumarate], the “optomotor response to green moving lines” value amounted to 4.02.

Turning to `CCOc1nc2cccc(C(=O)O)c2n1Cc1ccc(-c2ccccc2-c2noc(=O)[nH]2)cc1` [Azilsartan], the “optomotor response to green moving lines” value is -0.791. The value for `O=C1CCc2ccc(OCCCCN3CCN(c4cccc(Cl)c4Cl)CC3)cc2N1` [Aripiprazole] was -2.87.

Regarding `COC(=O)C1=C(C)NC(C)=C(C(=O)OC(C)C)C1c1cccc2nonc12` (stereo not given) [Isradipine], the “optomotor response to green moving lines” value is -1.42.

Regarding `O=C(O)CCCc1ccccc1` [Sodium 4-Phenylbutyrate], the “optomotor response to green moving lines” value was -2.96. The value for `NC(=O)N1c2ccccc2C=Cc2ccccc21` [Carbamazepine] was -0.434; that for `C[C@H]1O[C@H](O[C@H]2[C@H](O)[C@@H](O)[C@@H](O[C@H]3[C@H](O)[C@@H](O)C(O)O[C@@H]3CO)O[C@@H]2CO)[C@H](O)[C@@H](O)[C@@H]1N[C@H]1C=C(CO)[C@@H](O)[C@H](O)[C@H]1O` (stereo not given in full) [Acarbose] was 6.59. On to `C[C@@H]1C[C@H]2[C@@H]3CCC4=CC(=O)C=C[C@]4(C)[C@@]3(F)[C@@H](O)C[C@]2(C)[C@@]1(O)C(=O)CO` [Dexamethasone], for which the “optomotor response to green moving lines” value came to 1.46.

`CC[C@H]1OC(=O)[C@H](C)[C@@H](O[C@H]2C[C@@](C)(OC)[C@@H](O)[C@H](C)O2)[C@H](C)[C@@H](O[C@@H]2O[C@H](C)C[C@H](N(C)C)[C@H]2O)[C@](C)(O)C[C@@H](C)CN(C)[C@H](C)[C@@H](O)[C@]1(C)O` [Azithromycin]: the “optomotor response to green moving lines” value was -4.27. The value for `OC(c1cc(C(F)(F)F)nc2c(C(F)(F)F)cccc12)C1CCCCN1` (stereo not given) [Mefloquine hydrochloride] was -0.307; that for `CC(C)COCC(CN(Cc1ccccc1)c1ccccc1)N1CCCC1` (stereo not given) [Bepridil hydrochloride] was -2.16. For `CO[C@H]1/C=C/O[C@@]2(C)Oc3c(C)c(O)c4c(O)c(c5c(nc6cc(C)ccn65)c4c3C2=O)NC(=O)/C(C)=C\C=C\[C@H](C)[C@H](O)[C@@H](C)[C@@H](O)[C@@H](C)[C@H](OC(C)=O)[C@@H]1C` [Rifaximin] the value was 0.563; for `CN(C)CCc1c[nH]c2ccc(Cn3cncn3)cc12` [Rizatriptan benzoate], 3.24. For `Cc1cccc(CN2CCN(C(c3ccccc3)c3ccc(Cl)cc3)CC2)c1` (stereo not given) [Meclizine dihydrochloride] the value was -8.55; for `Clc1ccc(COC(Cn2ccnc2)c2ccc(Cl)cc2Cl)c(Cl)c1` (stereo not given) [Miconazole nitrate], -5.21; for `CNS(=O)(=O)Cc1ccc2[nH]cc(CCN(C)C)c2c1` [Sumatriptan succinate], 3.74. Consider `COc1cc2nc(N3CCN(C(=O)c4ccco4)CC3)nc(N)c2cc1OC` [Prazosin hydrochloride], for which the “optomotor response to green moving lines” value is -10.2. The value for `CN(CCOc1ccc(CC2SC(=O)NC2=O)cc1)c1ccccn1` (stereo not given) [Rosiglitazone] was 1.76; that for `C[C@]12CCC(=O)C=C1CC[C@@H]1[C@@H]2[C@@H](O)C[C@@]2(C)[C@H]1CC[C@]2(O)C(=O)CO` [Hydrocortisone] was 10.5. As for `Nc1ccn([C@@H]2O[C@H](CO)[C@@H](O)C2(F)F)c(=O)n1` [Gemcitabine hydrochloride], the “optomotor response to green moving lines” value worked out at 0.29.

For `Nc1cc(N2CCCCC2)nc(N)[n+]1[O-]` [Minoxidil], the “optomotor response to green moving lines” value was -7.05. The value for `CN1CC2c3ccccc3Oc3ccc(Cl)cc3C2C1` (stereo not given) [Asenapine maleate] was -9.85. For `NC(=O)c1ncn([C@@H]2O[C@H](CO)[C@@H](O)[C@H]2O)n1` [Ribavirin] the value was -3.77; for `CC(C)n1c(/C=C/C(O)CC(O)CC(=O)O)c(-c2ccc(F)cc2)c2ccccc21` (stereo not given) [Fluvastatin sodium], -3.1; for `O=c1[nH]c(=O)n([C@H]2C[C@H](O)[C@@H](CO)O2)cc1C(F)(F)F` [Trifluorothymidine], 6.4. As for `CN1CC(=O)N2[C@H](c3ccc4c(c3)OCO4)c3[nH]c4ccccc4c3C[C@@H]2C1=O` [Tadalafil], the “optomotor response to green moving lines” value is -0.909. Consider `CCCCCCCCc1ccc(CCC(N)(CO)CO)cc1`, for which the “optomotor response to green moving lines” value was -1.15. `CC(C)C(=O)Nc1ccc([N+](=O)[O-])c(C(F)(F)F)c1` [Flutamide]: the “optomotor response to green moving lines” value is -1.99. The value for `Cn1cnc([N+](=O)[O-])c1Sc1ncnc2[nH]cnc12` [Azathioprine] was -1.06. The value for `CN(C)C(=N)NC(=N)N` [Metformin hydrochloride] was 7.37; that for `CNCc1ccc(-c2[nH]c3cc(F)cc4c3c2CCNC4=O)cc1` [Rucaparib camsylate] was 1.55; that for `O=C(O[C@@H]1C[C@@H]2C[C@H]3C[C@H](C1)N2CC3=O)c1c[nH]c2ccccc12` [Dolasetron mesylate] was -11.6. Take `Cc1nnc(C(C)C)n1C1C[C@H]2CC[C@@H](C1)N2CC[C@H](NC(=O)C1CCC(F)(F)CC1)c1ccccc1` (stereo in doubt) [Maraviroc]: the “optomotor response to green moving lines” value came out at 3.11. On to `N[C@@H]1[C@H]2CN(c3nc4c(cc3F)c(=O)c(C(=O)O)cn4-c3ccc(F)cc3F)C[C@@H]12` [Trovafloxacin mesylate], for which the “optomotor response to green moving lines” value is -4.23. The value for `CCCCCOC(=O)Nc1nc(=O)n([C@@H]2O[C@H](C)[C@@H](O)[C@H]2O)cc1F` [Capecitabine] was 1.46.

On to `COc1ccc(Cl)cc1C(=O)NCCc1ccc(S(=O)(=O)NC(=O)NC2CCCCC2)cc1` [Glibenclamide], for which the “optomotor response to green moving lines” value turned out to be 9.49. Turning to `CC[C@H](C)C(=O)O[C@H]1C[C@@H](C)C=C2C=C[C@H](C)[C@H](CC[C@@H]3C[C@@H](O)CC(=O)O3)[C@H]21` [Lovastatin], the “optomotor response to green moving lines” value was -3.13. The value for `COc1ccccc1OCCNCC(O)COc1cccc2[nH]c3ccccc3c12` (stereo not given) [Carvedilol] was -14.2; that for `Cc1ccc(-c2cc(C(F)(F)F)nn2-c2ccc(S(N)(=O)=O)cc2)cc1` [Celecoxib] was 0.469.
